The values below come from article doi:10.1101/2024.03.05.583629.

pT7_6His-AlfaTag-HOXD13, sequence (P35453 263-343): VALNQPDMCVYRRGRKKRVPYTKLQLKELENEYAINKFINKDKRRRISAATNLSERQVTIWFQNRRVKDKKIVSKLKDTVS

This test concerns the target pT7_6His-AlfaTag-HOXD13 (human, UniProt P35453 263-343). Briefly: PADIT-seq. As to conditions: dsDNA, one strand shown.
“CTCGAGGATATCAAGATCTGGCCTCGGCGTTTTACTTGGAACCTCTAGCTAGCCGACTCACTATAGGGATAATCGCCCTGAGCAAAGACC”: the binding signal was 1.25 ± 0.0875 log2FC.

Turning to “CTCGAGGATATCAAGATCTGGCCTCGGCAATGTAAAAGGAACCTCTAGCTAGCCGACTCACTATAGGGATAATCGCCCTGAGCAAAGACC”, the binding signal came out at 0.947 ± 0.0815 log2FC.

With “CTCGAGGATATCAAGATCTGGCCTCGGCGGGCCACGCGGAACCTCTAGCTAGCCGACTCACTATAGGGATAATCGCCCTGAGCAAAGACC”, the binding signal is -1.1 ± 0.106 log2FC.

“CTCGAGGATATCAAGATCTGGCCTCGGCTTCGTAAAAGGAACCTCTAGCTAGCCGACTCACTATAGGGATAATCGCCCTGAGCAAAGACC” returned a binding signal of 1.86 ± 0.0804 log2FC.

Regarding “CTCGAGGATATCAAGATCTGGCCTCGGCTTTTTATTGGGAACCTCTAGCTAGCCGACTCACTATAGGGATAATCGCCCTGAGCAAAGACC”, the binding signal stood at 3.26 ± 0.0862 log2FC.

In turn, “CTCGAGGATATCAAGATCTGGCCTCGGCTTTTTAAATGGAACCTCTAGCTAGCCGACTCACTATAGGGATAATCGCCCTGAGCAAAGACC” had a binding signal of 1.81 ± 0.0949 log2FC.

For the sequence “CTCGAGGATATCAAGATCTGGCCTCGGCACCCTAAAAGGAACCTCTAGCTAGCCGACTCACTATAGGGATAATCGCCCTGAGCAAAGACC”, the binding signal was found to be 0.642 ± 0.0968 log2FC.

Regarding “CTCGAGGATATCAAGATCTGGCCTCGGCCGCGTAAAAGGAACCTCTAGCTAGCCGACTCACTATAGGGATAATCGCCCTGAGCAAAGACC”, the binding signal was found to be 1.44 ± 0.0853 log2FC.

As for “CTCGAGGATATCAAGATCTGGCCTCGGCGTGCTAAAAGGAACCTCTAGCTAGCCGACTCACTATAGGGATAATCGCCCTGAGCAAAGACC”, the binding signal is -0.142 ± 0.0902 log2FC.

For “CTCGAGGATATCAAGATCTGGCCTCGGCCTGTTAAAAGGAACCTCTAGCTAGCCGACTCACTATAGGGATAATCGCCCTGAGCAAAGACC”, the binding signal came out at 2.25 ± 0.0806 log2FC.

In turn, “CTCGAGGATATCAAGATCTGGCCTCGGCGTTTTATCTGGAACCTCTAGCTAGCCGACTCACTATAGGGATAATCGCCCTGAGCAAAGACC” gave a binding signal of 0.898 ± 0.106 log2FC.

Take “CTCGAGGATATCAAGATCTGGCCTCGGCATTTTAGGAGGAACCTCTAGCTAGCCGACTCACTATAGGGATAATCGCCCTGAGCAAAGACC”: the binding signal was 1.62 ± 0.0831 log2FC.

As to “CTCGAGGATATCAAGATCTGGCCTCGGCTTTTTAGCGGGAACCTCTAGCTAGCCGACTCACTATAGGGATAATCGCCCTGAGCAAAGACC”, the binding signal is -0.0861 ± 0.121 log2FC.

The sequence “CTCGAGGATATCAAGATCTGGCCTCGGCAGCTTAAAAGGAACCTCTAGCTAGCCGACTCACTATAGGGATAATCGCCCTGAGCAAAGACC” registered a binding signal of 0.129 ± 0.0835 log2FC.

With “CTCGAGGATATCAAGATCTGGCCTCGGCTTGGTAAAAGGAACCTCTAGCTAGCCGACTCACTATAGGGATAATCGCCCTGAGCAAAGACC”, the binding signal came to 0.112 ± 0.0883 log2FC.

Take “CTCGAGGATATCAAGATCTGGCCTCGGCAGTCCACGCGGAACCTCTAGCTAGCCGACTCACTATAGGGATAATCGCCCTGAGCAAAGACC”: the binding signal was -0.993 ± 0.114 log2FC.

Turning to “CTCGAGGATATCAAGATCTGGCCTCGGCCGCCCAGTTGGAACCTCTAGCTAGCCGACTCACTATAGGGATAATCGCCCTGAGCAAAGACC”, the binding signal was -0.996 ± 0.138 log2FC.

As for “CTCGAGGATATCAAGATCTGGCCTCGGCTGCCTAAAAGGAACCTCTAGCTAGCCGACTCACTATAGGGATAATCGCCCTGAGCAAAGACC”, the binding signal was -0.51 ± 0.109 log2FC.

“CTCGAGGATATCAAGATCTGGCCTCGGCTTTTTAGCCGGAACCTCTAGCTAGCCGACTCACTATAGGGATAATCGCCCTGAGCAAAGACC”: the binding signal is -0.442 ± 0.12 log2FC.

On to “CTCGAGGATATCAAGATCTGGCCTCGGCCTTCCACGCGGAACCTCTAGCTAGCCGACTCACTATAGGGATAATCGCCCTGAGCAAAGACC”, for which the binding signal was -1.1 ± 0.121 log2FC.

“CTCGAGGATATCAAGATCTGGCCTCGGCGTTTTACCGGGAACCTCTAGCTAGCCGACTCACTATAGGGATAATCGCCCTGAGCAAAGACC” came in with a binding signal of 1.01 ± 0.0969 log2FC.

As to “CTCGAGGATATCAAGATCTGGCCTCGGCTTTTTATAAGGAACCTCTAGCTAGCCGACTCACTATAGGGATAATCGCCCTGAGCAAAGACC”, the binding signal is 3.23 ± 0.0851 log2FC.

“CTCGAGGATATCAAGATCTGGCCTCGGCAGCATAAAAGGAACCTCTAGCTAGCCGACTCACTATAGGGATAATCGCCCTGAGCAAAGACC”: the binding signal was 0.863 ± 0.103 log2FC.

The sequence “CTCGAGGATATCAAGATCTGGCCTCGGCTTTTTAAGAGGAACCTCTAGCTAGCCGACTCACTATAGGGATAATCGCCCTGAGCAAAGACC” returned a binding signal of 2.84 ± 0.0822 log2FC.

“CTCGAGGATATCAAGATCTGGCCTCGGCTTTTTAAGCGGAACCTCTAGCTAGCCGACTCACTATAGGGATAATCGCCCTGAGCAAAGACC” gave a binding signal of 0.814 ± 0.0936 log2FC.

On to “CTCGAGGATATCAAGATCTGGCCTCGGCATTTTATGGGGAACCTCTAGCTAGCCGACTCACTATAGGGATAATCGCCCTGAGCAAAGACC”, for which the binding signal worked out at 3.25 ± 0.0762 log2FC.

As for “CTCGAGGATATCAAGATCTGGCCTCGGCATTTTAAGGGGAACCTCTAGCTAGCCGACTCACTATAGGGATAATCGCCCTGAGCAAAGACC”, the binding signal was determined as 1.95 ± 0.0802 log2FC.

In the case of “CTCGAGGATATCAAGATCTGGCCTCGGCATTTTAGAAGGAACCTCTAGCTAGCCGACTCACTATAGGGATAATCGCCCTGAGCAAAGACC”, the binding signal was 0.382 ± 0.0937 log2FC.

Turning to “CTCGAGGATATCAAGATCTGGCCTCGGCCGCCCAAGCGGAACCTCTAGCTAGCCGACTCACTATAGGGATAATCGCCCTGAGCAAAGACC”, the binding signal was -0.698 ± 0.123 log2FC.
